# Compound activity from PubChem.
# Compounds with a hit are over-represented: about 7.3% of the library has one in this group of screens.
# KinaseGlo FLuc: Counterscreen for Luciferase (Kinase-Glo TM) Inhibition; Luciferin 4-monooxygenase (Photuris pensylvanica), Q27757; Kinase-Glo luciferase, ATP luminescence, 8 min; Potency, µM (highest dose often 38.3 µM), inactives show at the highest dose activity change, negative = inhibition, most hits filed as inhibitors; 200,000 compounds, 0.28% hits; also: % is scaled to controls: 0 for no effect and ±100 for the full control effect; nearly all actives have a fitted effect of over 60% in size
#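 Kinase-Glo luciferase light output from ATP and luciferin was measured with 10 uM ATP, within the enzyme's linear range. Buffer: 50 mM imidazole pH 7.2, 50 mM KCl, 7 mM MgCl2, 0.01% Tween 20, 0.05% BSA; luminescence read after 8 min at ambient temperature.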
# NPC1 promoter act: qHTS Assay for NPC1 Promoter Activators; Huh7 NPC1 promoter luciferase reporter, 24 h; Potency, µM (highest dose often 9.22 µM), for inactives: top-dose activation, actives largely listed as activators; 320,000 compounds, 2.4% hits; also: % of control where 0% means no effect; nearly all actives have a fitted effect of over 60% in size
#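 Luminescence read-out of NPC1 promoter-driven luciferase in stably transfected Huh7 cells; compounds delivered in DMSO and left 24 h at 37C, 5% CO2, qHTS titration format.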
# SMN2 splice up: qHTS Assay for Enhancers of SMN2 Splice Variant Expression; HEK293 SMN2-luciferase splicing reporter, luminescence, 30-36 h; Potency, µM (doses to about 46.1 µM), inactives show at the top dose activity change, positive = activation, actives largely listed as activators; 210,000 compounds, 2.8% hits; AID 1458, 2008; also: % of control where 0% means no effect; nearly all actives have a fitted effect of over 55% in size
#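 HEK293 cells carry an SMN2 minigene-luciferase reporter in which exon 7 inclusion puts luciferase in frame. Cells were seeded at 2000 cells/well, attached for 10-12 hours, then exposed to compounds for 30-36 hours at 37C before ONE-Glo luminescence.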
# Rab9 prom act: qHTS Assay for Rab9 Promoter Activators. Huh7 Rab9 promoter-luciferase reporter, luminescence, 24 h. Potency, µM (top dose mostly 9.22 µM), for the others: at the top dose activation, negative = inhibition, most hits filed as activators. 320,000 compounds, 2.8% hits. AID 485297, 2010; also: % of control where 0% means no effect; nearly all actives have a fitted effect of over 60% in size
#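 Stable Rab9-luc Huh7, 1500 cells/well, 2 h settle; cmpd in DMSO, 24 h, 37 °C/5% CO2; luciferase reagent 10 min RT; luminescence.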
# FLuc modulator: qHTS profiling assay for firefly luciferase inhibitor/activator using purifed enzyme and Km concentrations of substrates (counterscreen for miR-21 project) | Potency, µM (titrated, usually from 57.5 µM), inactives show at the highest dose activity change, negative = inhibition, hits mostly inhibitors | AID 588342, 2011 | purified FLuc, Km substrates, luminescence inhibition | Luciferin 4-monooxygenase (Photinus pyralis), P08659 | 360,000 compounds, 6.9% hits;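 also: plate controls were vehicle for no effect and reference inhibitor for full effect; nearly all actives have a fitted effect of over 55% in size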
# Target sequence (P08659 whole entry, looked up): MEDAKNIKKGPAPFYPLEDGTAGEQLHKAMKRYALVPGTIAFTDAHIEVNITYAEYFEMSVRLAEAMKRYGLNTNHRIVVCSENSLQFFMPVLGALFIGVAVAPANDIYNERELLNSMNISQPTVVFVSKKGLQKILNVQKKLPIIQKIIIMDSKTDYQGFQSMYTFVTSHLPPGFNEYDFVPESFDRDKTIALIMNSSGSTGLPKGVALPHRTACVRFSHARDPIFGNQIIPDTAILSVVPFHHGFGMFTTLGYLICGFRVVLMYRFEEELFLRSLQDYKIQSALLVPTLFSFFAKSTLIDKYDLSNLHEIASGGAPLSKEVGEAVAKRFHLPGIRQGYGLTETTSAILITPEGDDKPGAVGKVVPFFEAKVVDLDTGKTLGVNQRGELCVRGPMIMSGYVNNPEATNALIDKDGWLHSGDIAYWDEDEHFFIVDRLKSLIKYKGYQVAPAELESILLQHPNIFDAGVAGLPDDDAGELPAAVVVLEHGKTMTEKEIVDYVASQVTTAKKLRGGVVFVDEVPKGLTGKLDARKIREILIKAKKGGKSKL
#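 Purified P. pyralis luciferase (10nM final) with 10uM D-luciferin and 10uM ATP (Km levels) in 50mM Tris acetate pH 7.5, 10mM Mg acetate, 0.01% Tween-20, 0.05% BSA; qHTS 6-point titration, ~60 µM downward; luminescence read.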
# ELG1 genotoxic: qHTS screen for small molecules that induce genotoxicity in human embryonic kidney (HEK293T) cells expressing luciferase-tagged ELG1; HEK293T ELG1-luciferase reporter, luminescence, 16 h; Potency, µM (series often up to 46 µM), for inactives: at the top dose activity change, positive = activation, actives largely listed as activators; 330,000 compounds, 1.3% hits; also: % of control where 0% means no effect; nearly all actives have a fitted effect of over 60% in size
#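 Step 1: seed 2,000 HEK293T ELG1-luciferase cells per well. Step 2: add compound or DMSO, incubate 16 hr at 37 °C. Step 3: ONE-Glo, 30 min at room temperature, read luminescence.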
# Starred values were filed as active, the others as inactive; ? = inconclusive; nt = no result given; [ ] = dose if it differs, or a comment. Calls follow the shape of the dose curve; as a rule, active = well fitted curve in the direction sought with a large enough effect; inconclusive = small, poorly fitted or top-dose-only effect, or another doubt; inactive = no such curve, though single readings can be large; an effect the other way counts as inactive or inconclusive. Potency is read from the fitted curve at half-maximal effect.
SMILES,KinaseGlo FLuc,NPC1 promoter act,SMN2 splice up,Rab9 prom act,FLuc modulator,ELG1 genotoxic
Cc1cc(C)c(C(=O)COC(=O)Cn2c(C)csc2=O)cc1C,nt,6%,nt,-1%,17µM*,11%
CC(=O)Nc1ccc(S(=O)(=O)N/N=C/c2ccc(C)s2)cc1,-3%,17%,?,?,11µM*,?
COc1ccc(N(CC(=O)NCCSC(C)(C)C)S(C)(=O)=O)c(OC)c1,-6%,-1%,-7%,-2%,-2%,0%
C1CCN=C(Nc2nn[nH]n2)CC1,-1%,-2%,21%,-2%,1%,-3%
C#CCCC/C(=C\C(=O)N(C)[C@H](C(=O)N(C)[C@H](C(=O)N(C)[C@H](C(=O)N(C)[C@H](C(N)=O)C(C)C)C(C)C)C(C)C)C(C)C)OC,nt,nt,nt,nt,nt,-6%
COc1ccccc1CNC(=O)Cn1c(=O)oc2ccccc21,nt,nt,-1%,nt,0%,nt
CCOC(=O)c1sc2nc3c(SCC(=O)O)cc(C(=O)c4cc(F)ccc4O)cn3c(=O)c2c1C,3%,1%,23%,-3%,8.5µM*,4%
Cc1nc2nc(-c3ccc(Cl)cc3)cn2nc1C,?,?,0.71µM*,0.35µM*,1.1µM*,?
COc1cc(/C=C2/C(=N)N3N=C(CC(=O)N4CCOCC4)SC3=NC2=O)ccc1OCc1ccccc1,nt,-1%,nt,-13%,2%,18%
COc1ccc(-c2cn(Cc3ccc(C(N)=O)cc3)c(-c3ccncc3)n2)cc1,nt,3.2µM*,nt,2.5µM*,2.4µM*,?
O=C(Nc1ccc(OCC(=O)N2CCOCC2)cc1)c1cccc(Cl)c1,nt,25%,nt,29%,7.6µM*,3%
Cc1cccc(-n2c(C)cc(/C=N/NC(=O)c3ccc(CN4CCOCC4)cc3)c2C)c1,-1%,-1%,-30%,-8%,?,?
O=C(NC1=NCCS1)c1ccccc1Cl,nt,2%,nt,4%,-19%,5%
Cc1noc(C(=O)Nc2ccc(C#N)cc2)c1Cl,nt,15%,nt,14%,2%,2%
Cc1cc(C)cc(NC(=O)C(=O)NCCCN2CCCC2=O)c1,nt,?,nt,?,?,13µM*
O=C(c1ccccc1)c1ccc(N2CCCC2)cc1,-5%,3.2µM*,25µM*,2.5µM*,6.7µM*,3.7µM*
Cc1c(C(=O)Nc2cccc(Cl)c2)oc2ccc(S(=O)(=O)N3CCCCCC3)cc12,nt,nt,nt,nt,0%,nt
COc1cc(NC(=O)C(C)C)ccc1NC(=O)c1ccco1,-1%,4µM*,11µM*,1.1µM*,19µM*,7.9µM*
CC(=O)NC(C1C(=O)CC(C)(C)CC1=O)(C(F)(F)F)C(F)(F)F,2%,0%,-4%,-2%,1%,1%
CC(=O)Nc1cccc(OCc2cnc(Cl)s2)c1,5%,-2%,19%,6%,-20%,13%
Cc1cc2[nH]c(=O)c(=O)[nH]c2cc1S(=O)(=O)Nc1ccccc1F,nt,-4%,nt,7%,-4%,-7%
COc1cc(/C=C2/SC(=S)N(C)C2=O)ccc1OC(=O)c1ccco1,-4%,13%,13%,-11%,-15%,10%
CCOC(=O)c1c(C)[nH]c(N=Nc2ccccc2Cl)c1C,nt,?,nt,?,12µM*,?
CCN(CC)CCOC(=O)CCc1cccc2ccccc12,-1%,-4%,13%,-3%,2%,1%
COc1cc(/C=C2/C(=N)N3C(=NC2=O)SN=C3S(C)(=O)=O)ccc1OC(=O)c1ccco1,nt,1%,nt,5%,11µM*,0%[9.26 µM]
SMILES,KinaseGlo FLuc,NPC1 promoter act,SMN2 splice up,Rab9 prom act,FLuc modulator,ELG1 genotoxic
CC(=O)Nc1ccc(SC[C@H](CC(C)C)N2CCN(CC(C)C)CCC2=O)cc1,nt,-2%,nt,-4%,-1%,1%
CC(C)(O)c1cc(=O)sc2nc3ccccc3n12,-7%,3.5µM*,14µM*,0.56µM*,9.5µM*,?
COc1ccc(C(=O)/C=C/c2ccc3c(c2)OCCO3)cc1,nt,5%,nt,?,1.7µM*,19%
Cn1c(=O)c2c(nc(SCC(=O)NCc3ccc4c(c3)OCO4)n2Cc2ccccc2)n(C)c1=O,-1%,-1%,-1%,-8%,-2%,-3%
COc1cc(-c2noc(-c3cc(C(C)C)[nH]n3)n2)cc(OC)c1OC,nt,nt,nt,nt,-2%,nt
O=C(CNC(=O)c1ccco1)N=Nc1c(O)[nH]c2ccc([N+](=O)[O-])cc12,nt,-4%,nt,-1%,6%,0%
CCOc1cccc(C(=O)Nc2ccc3[nH]ncc3c2)c1,nt,2.8µM*,nt,2µM*,5.4µM*,?
CCCCn1cnc2cc(NCc3ccccc3Cl)ccc21,nt,nt,18%,nt,24µM*,nt
c1ccc(CN2CCC(=NNc3nc4ccccc4[nH]3)CC2)cc1,-2%,-2%,5%,0%,19µM*,2%
O=C(Nc1nc2ccccc2s1)c1ccc(OCC2CCCO2)cc1 (stereo not drawn),nt,3.2µM*,nt,0.4µM*,0.76µM*,?
C/C=C\C=C\C(=O)N1CC2(CC(c3cccc(NC(=O)COc4ccc(Cl)cc4)c3)=NO2)C[C@H]1C(N)=O (stereo partly drawn),nt,-2%,nt,-3%,9.5µM*,-4%
CCOc1cc(C(F)(F)F)cnc1/C(N)=N/O,nt,0%,nt,0%,-2%,0%
Cc1ccc(C(=O)Nc2cccc3cccnc23)cc1C,nt,2.8µM*,nt,?,12µM*,?
COc1ccc(NC(=O)c2cc3ccccc3cc2OC)cc1OC,nt,-2%,nt,13%,27µM*,1%
c1ccc(Oc2ccc3ccccc3n2)cc1,-6%,17%,-5%,5%,17µM*,?
CCOC(=O)N1CCc2c(sc(NC(=O)c3ccc(Cl)s3)c2C(N)=O)C1,6%,-1%,-92%,2%,11µM*,-10%
Cc1ccccc1CCN(C(=O)CN1C(=O)c2ccccc2S1(=O)=O)C(C(=O)NCC1CCCO1)c1ccncc1 (stereo not drawn),4%,1%,-8%,2%,4%,1%
C=CCNC(=O)c1ccccc1Cl,-2%,10%,-16%,-9%,-5%,1%
CCOC(=O)c1c(C)c(C(=O)NCCc2ccccc2)c(C)n1C,1%,?,16µM*,3.5µM*,?,?
Cc1ccc2nc(-c3ccc(C)c(NC(=O)CSc4ccc(Cl)cc4)c3)oc2c1,nt,nt,?,nt,5.4µM*,nt
